Results on 24 compounds are retold here after ChEMBL document CHEMBL1157539, “Thousands of chemical starting points for antimalarial lead identification” (Nature, 2010).

What all share (type): functional
Experiment [1] has as its system Plasmodium falciparum. Briefly: GSK_TCMDC: Inhibition of Plasmodium falciparum 3D7 in whole red blood cells, using parasite LDH activity as an index of growth. Test compounds present at 2uM.
In experiment [2] the test system is Plasmodium falciparum. Nature of the experiment: GSK_TCMDC: Inhibition of Plasmodium falciparum Dd2 in whole red blood cells, using parasite LDH activity as an index of growth. Test compounds present at 2uM.
The subject of the next experiment is HepG2. Briefly: GSK_TCMDC: Percent inhibition of human HepG2 cell line. Test compounds present at 10uM.

The Inhibition is the relative decrease from the control value, in per cent. A high value points to strong suppression. As for `CC(C)CNCc1ccc(-c2ccc(CN(C(=O)NCCc3ccccc3)C3CCN(Cc4ccccc4)CC3)cc2)cc1.O=C(O)C(F)(F)F`, the Inhibition with Plasmodium falciparum [1] came out at 98%; in the experiment on Plasmodium falciparum [2], 62%; with HepG2, 37%.

`O=C(Nc1cc(Cl)c(Cl)cc1NC(=O)c1cccc(-c2ccccc2)c1O)c1cccc(-c2ccccc2)c1O`: the Inhibition came to 100% with Plasmodium falciparum [1], 100% in the experiment with Plasmodium falciparum [2] and 79% with HepG2.

For `CC(C)CNC(=O)c1ccnc(-c2ccc(CNCCCc3ccccc3)cc2)c1.O=C(O)C(F)(F)F`, the Inhibition with Plasmodium falciparum [1] amounted to 99%; with Plasmodium falciparum [2] it was 22%; with HepG2, 12%.

In the case of `CN1CCC(c2c[nH]c3ccc(NC(=O)Nc4ccc(-c5ccncc5)c(Cl)c4Cl)cc23)CC1`, the Inhibition in the experiment with Plasmodium falciparum [1] was determined as 100%; in the experiment on Plasmodium falciparum [2], 19%; in the experiment with HepG2 it was 27%.

As for `Cc1[nH]c(C)c(-c2ccc(-c3ccccc3Cl)nc2)c(=O)c1Br`, the Inhibition with Plasmodium falciparum [1] was found to be 97%; in the experiment on Plasmodium falciparum [2], 96%; with HepG2, 0%.

Regarding `COc1cc2nc(Cl)nc(Nc3ccncc3)c2cc1OC.Cl`, the values for the Inhibition in the experiment on Plasmodium falciparum [1], in the experiment with Plasmodium falciparum [2] and in the experiment on HepG2 were 86%, 33% and 11%, respectively.

In the case of `CCc1ccc(CN2CCC(CN(c3ccc(N4CCOCC4)c(F)c3)S(=O)(=O)c3ccc(C(C)(C)CC)cc3)CC2)cc1.Cl`, the values for the Inhibition in the experiment on Plasmodium falciparum [1], in the experiment with Plasmodium falciparum [2] and with HepG2 were 93%, 94% and 26%, respectively.

As to `COc1ccc(CNC2CCN(C)CC2)cc1-c1ccc(S(=O)(=O)NCCc2ccccn2)c(F)c1.O=C(O)C(F)(F)F`, the values for the Inhibition in the experiment with Plasmodium falciparum [1], with Plasmodium falciparum [2] and in the experiment with HepG2 were 100%, 55% and 3%, respectively.

For the compound `Cc1noc(C)c1-c1ccc2c(Nc3ccccc3C(C)(C)C)c(C(=O)NCc3ccc4c(c3)OCO4)cnc2c1.Cl`, the Inhibition in the experiment on Plasmodium falciparum [1] came to 96%; in the experiment on Plasmodium falciparum [2], 88%; in the experiment with HepG2 it was 37%.

On to `Cc1cccc(C(=O)Nc2ccnc(N3CCC(N(C)Cc4cccc(C#N)c4)CC3)c2)c1.O=C(O)C(F)(F)F`, for which the Inhibition is listed as 100% with Plasmodium falciparum [1], 52% in the experiment on Plasmodium falciparum [2] and 5% with HepG2.

For `O=C(c1ccc(-c2cccc(-c3nc4cc(C(F)(F)F)ccc4[nH]3)c2)cc1)N1CCCCC1CN1CCC(O)C1` (configuration not stated), the Inhibition is 100% in the experiment with Plasmodium falciparum [1], 98% in the experiment with Plasmodium falciparum [2] and 29% in the experiment on HepG2.

Regarding `CCCCCC(=O)NCC(NCCCNc1cc(=O)c2ccccc2[nH]1)c1cc(Br)cc(Br)c1` (configuration not stated), the Inhibition in the experiment with Plasmodium falciparum [1] is 96%; in the experiment on Plasmodium falciparum [2], 66%; in the experiment on HepG2, 0%.

Consider `O=C(c1ccc(Cl)cc1)N1CCOC(CCN2CCC(c3ccccc3)CC2)(c2ccc(Cl)c(Cl)c2)C1` (configuration not stated), for which the figures for the Inhibition with Plasmodium falciparum [1], in the experiment on Plasmodium falciparum [2] and with HepG2 were 98%, 68% and 19%, respectively.

On to `Nc1nc(O)c2cc(CN(C=O)c3ccc(C(=O)N[C@@H](CCC(=O)O)C(=O)O)cc3)ccc2n1`, for which the Inhibition in the experiment with Plasmodium falciparum [1] turned out to be 93%; in the experiment on Plasmodium falciparum [2], 94%; with HepG2, 0%.

For `c1ccc(-c2cc(NCc3cccc4ccccc34)c3[nH]ncc3n2)cc1`, the Inhibition was found to be 93% in the experiment with Plasmodium falciparum [1], 5% in the experiment on Plasmodium falciparum [2] and 7% in the experiment with HepG2.

Take `CC(=O)NCC(=O)NC1=NC(=N)N(OCc2ccc3ccccc3c2)C(C)(C)N1`: the results for the Inhibition in the experiment on Plasmodium falciparum [1], in the experiment with Plasmodium falciparum [2] and in the experiment with HepG2 were 95%, 97% and 66%, respectively.

On to `CCOc1cc(C2C(C(=O)OC(C)C)=C(C)NC3=C2C(=O)CC(c2ccc(Cl)cc2)C3)ccc1OC(C)=O` (configuration not stated), for which the Inhibition in the experiment with Plasmodium falciparum [1] is 90%; in the experiment on Plasmodium falciparum [2] it was 20%; with HepG2, 16%.

In the case of `O=C(Nc1nccs1)c1cn(-c2ccccc2)nc1-c1ccc(Cl)s1`, the Inhibition turned out to be 96% in the experiment with Plasmodium falciparum [1], 18% in the experiment with Plasmodium falciparum [2] and 9% in the experiment with HepG2.

Take `CCOC(=O)CCc1cc(F)c(F)c(OC[C@H](O)CNC(C)(C)C(O)c2ccc3ccccc3c2)c1.Cl` (some centres not stated): the Inhibition in the experiment on Plasmodium falciparum [1] is given as 99%; in the experiment with Plasmodium falciparum [2], 92%; in the experiment with HepG2, 12%.

For the compound `Cc1ccc(C(NC(=O)C2CCCCC2)c2ccc3cccnc3c2O)cc1` (configuration not stated), the Inhibition in the experiment on Plasmodium falciparum [1] turned out to be 91%; in the experiment with Plasmodium falciparum [2], 59%; in the experiment with HepG2 it was 69%.

With `Cc1cccc2nc(-c3ccc(-c4ccc(CNCCNC(=O)c5ccnn5C)cc4)cc3)[nH]c12.O=C(O)C(F)(F)F`, the values for the Inhibition in the experiment on Plasmodium falciparum [1], with Plasmodium falciparum [2] and in the experiment on HepG2 were 100%, 98% and 29%, respectively.

For `CCCCN(Cc1cc(Cl)c(OCC)c(OC)c1)c1ccc(C(O)(C(F)(F)F)C(F)(F)F)cc1.O=C(O)C(F)(F)F`, the figures for the Inhibition with Plasmodium falciparum [1], in the experiment with Plasmodium falciparum [2] and with HepG2 were 92%, 97% and 5%, respectively.

Consider `CC(C)(C)c1ccc(CN2CCC(NC(=O)c3cc(-c4cccc(C(F)(F)F)c4)cs3)C2)cc1.O=C(O)C(F)(F)F` (configuration not stated), for which the results for the Inhibition in the experiment on Plasmodium falciparum [1], in the experiment with Plasmodium falciparum [2] and in the experiment with HepG2 were 98%, 85% and 24%, respectively.

On to `O=C(NCc1ccccc1)NC1CCN(c2ccnc3cc(Cl)ccc23)C1.O=C(O)C(F)(F)F` (configuration not stated), for which the Inhibition in the experiment on Plasmodium falciparum [1] amounted to 94%; in the experiment on Plasmodium falciparum [2] it was 99%; in the experiment on HepG2, 13%.
